Assay outcomes: PubChem, several laboratories
CRFR2-BP antag = antagonists of CRF-binding protein/CRF-R2 receptor complex; inhibition, % at 11.8 µM; HEK293 CRF-R2/CRF-BP, CRF-induced calcium fluorescence; hit rate 0.59% among 350,000;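 active means inhibition of the ligand-induced calcium signal above about 50% at the single tested concentration, limit read from the data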
Myeloid diff MLP = myeloid differentiation induction. ER-HoxA9 myeloid progenitors, lysozyme-GFP differentiation, flow cytometry. calls only at 10 µM. hit rate 1% among 360,000;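 active means normalized GFP-positive differentiation at or above the plate's own cutoff, the solvent-only control mean plus 3 SD; inconclusive means no clear call, values can overlap the other calls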;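 further: cells exposed to compound for four days before flow analysis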
NRP1-CendR mod = alters CendR peptide binding to human NRP-1; FAM-RPARPAR peptide binding to NRP-1, fluorescence polarization; hit rate 0.85% among 360,000; inhibition, % at 25 µM; AID 602438;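 active means inhibition or corrected inhibition above about 18%, plus a signal ratio from 0.5 to 1.5, limit read from the data, passing the limit was not always enough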
FAS TE block = blocks the thioesterase domain of human fatty acid synthase. P49327. recombinant FAS-TE, OMFH fluorogenic substrate, fluorescence endpoint. inhibition, % at 15 µM. hit rate 0.67% among 360,000. AID 602261;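 active means compounds whose normalised, plate-corrected inhibition of enzyme fluorescence in the single-dose primary screen is 50% or more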
NadD block = blocks S. aureus nicotinate mononucleotide adenylyltransferase; inhibition, % at 20 µM; purified NadD enzyme, colorimetric absorbance read-out; hit rate 0.78% among 360,000; AID 602399; in the data active means inhibition above about 26%
Each line names hits and unclear results; the compound was inactive in the other large screens. The list is not random: actives were taken first. Their share in the collection is about 3.6%.

CN(C)/C(=N\S(=O)(=O)c1ccccc1)c1ccccc1	NRP1-CendR mod 27
COC(=O)[C@]1(C)CCC[C@@]2(C)C3CC[C@@]4(C)C[C@]3(CCC21)CC(=O)N4C (stereo partly drawn)	none
Cc1cc(C)n(CCNC(=O)[C@H]2O[C@@H](n3ccc(N)nc3=O)[C@H](O)[C@@H]2O)n1	none (no result: CRFR2-BP antag)
CCCCn1c(N)c(N(Cc2ccccc2OC)C(=O)c2c(CC)noc2C)c(=O)[nH]c1=O	CRFR2-BP antag 78
COc1ccccc1OCC(=O)NCC1CCCN(C(=O)c2ccccc2C(C)=O)C1 (stereo not drawn)	CRFR2-BP antag 68
O=C(O)c1cc(NCc2ccc(F)cc2)ccc1N1CCOCC1	NRP1-CendR mod 46
CC1=C(C(=O)N(C(C)C)C(C)C)CC(CC(=O)NC(c2ccccc2)c2ccccc2)C(=O)N1Cc1ccc(C(C)(C)C)cc1 (stereo not drawn)	Myeloid diff MLP active (no result: CRFR2-BP antag)
COc1cc(OC)cc(C(=O)NNC(=O)CCC2CCCC2)c1	none
Cc1[nH]n(-c2ccccc2)c(=O)c1N=Nc1c(O)cc(S(=O)(=O)N(C)C)c2ccccc12	Myeloid diff MLP inconclusive, NadD block 56
Cc1cccc2nc(-c3ccccc3)nc(N3CCC(O)(c4ccc(Cl)cc4)CC3)c12	NRP1-CendR mod 31
O=C(c1ccco1)N1CCN(C23CC4CC(CC(C4)C2)C3)CC1	none
COc1cc(/C=N/O)ccc1Oc1ccc([N+](=O)[O-])cc1[N+](=O)[O-]	none
Cc1nc(-c2ccccc2)sc1C1(C)CC(c2cccc(F)c2)=NO1 (stereo not drawn)	none
O=C(/C=C/c1ccc2c(c1)OCO2)NCCSCc1ccc(Cl)cc1Cl	none
CC(=O)N(Cc1ccc(F)cc1)C1=C(NCc2ccccc2)C(=O)c2ccccc2C1=O	Myeloid diff MLP active
CC(OC(=O)c1cc(S(=O)(=O)N2CCOCC2)ccc1F)C(=O)NC1CCCCC1C (stereo not drawn)	none
Cc1cccc(S(=O)(=O)Nc2cccc(-c3cn4ccsc4n3)c2)c1	none
CCc1ccccc1N(CC(=O)N/N=C/c1ccc(OC(=O)OC)c(OC)c1)S(C)(=O)=O	none
O=C1NC(c2cccc3ccccc23)Nc2ccccc21 (stereo not drawn)	Myeloid diff MLP inconclusive
O=C(NCc1ccccc1)c1ccc(Cl)cc1	CRFR2-BP antag 86 (no result: Myeloid diff MLP, NRP1-CendR mod, FAS TE block, NadD block)
CN(Cc1ccccn1)C(=O)C1CCC(=O)N(Cc2cccc(C(F)(F)F)c2)C1 (stereo not drawn)	CRFR2-BP antag 53
O=C1COC(c2ccccc2O)=NN1CCCl	none
O=C(O)c1ccccc1C(=O)NNc1cccc(Cl)n1	none
Cc1[nH]n(CCC#N)c(=O)c1CC(=O)N1CCN(c2ccccc2)CC1	CRFR2-BP antag 60
Cc1ccn(C(=O)c2ccc(NC(=O)C3CCCCC3)cc2)n1	CRFR2-BP antag 54
CCOC(=O)c1cc2c(=O)n3cccc(C)c3nc2n(Cc2ccco2)c1=NC(=O)c1ccc(C)cc1	none
CCc1cc(-c2nnn(CCC3COCCO3)c2C(C)(C)O)ccc1-c1cn(CCc2c[nH]c3ccccc23)nn1 (stereo not drawn)	none
Cc1ccc(-c2nn(Cc3ccccc3)cc2C(=O)NCC2CCCO2)cc1 (stereo not drawn)	none
N#Cc1c(Cl)cccc1-n1ccnc1	Myeloid diff MLP active
CC(C)c1ccc(S(=O)(=O)N2CCC(C(=O)NCc3ccco3)CC2)cc1	none
S=C(NCCc1ccccc1)N1CCC2CC1c1c(Cl)cccc12 (stereo not drawn)	CRFR2-BP antag 51
COc1ccc(CCN2C(=O)CCC2(C)c2nnnn2-c2c(C)cccc2C)cc1OC (stereo not drawn)	none (no result: CRFR2-BP antag)
O=C(COc1ccc2c(-c3ccccc3)cc(=O)oc2c1)NC(Cc1c[nH]c2ccccc12)C(=O)O (stereo not drawn)	none
CC(=O)N[C@H]1C[C@@H]1c1ccccc1	CRFR2-BP antag 61
COCCNC(=O)/C(C#N)=C/C(C)=C/c1ccccc1	none
O=C(COC(=O)C1(c2ccc(F)cc2)CCCC1)NCc1ccc2c(c1)OCO2	CRFR2-BP antag 62
Cc1c(C(=O)N2CCOCC2)c(S(=O)(=O)Nc2cccc(C#N)c2)c(C)n1C	NRP1-CendR mod 22.1
COc1ccc(NC(=O)CN2C(=O)/C(=C3\SC(=S)N(C4CCS(=O)(=O)C4)C3=O)c3ccccc32)cc1 (stereo not drawn)	NadD block 32
